We go through 13 compounds from PubChem BioAssay (NCATS).

Assay [1] concerns the target Androgen receptor (Homo sapiens) (UniProt P10275). Description: qHTS assay for small molecule agonists of androgen receptor signaling (AID 588515; active means well fitted curve in the direction sought with a large enough effect in the signal ratio, with a control signal flat; the % refers to the signal ratio; further: on the % scale 0 is the no-effect control and ±100 the full control effect). As to conditions: AR-UAS-bla HEK293, beta-lactamase ratio, agonist 16 h; stronger effect = higher value. In short, it runs like this: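 EC50 and efficacy came from Hill fits of titrations (up to 92 uM) normalized to 30 nM R1881 as 100% and DMSO as 0%. Compound exposure was 16 h at 37 C on AR-UAS-bla HEK293 cells, with a 405/460/530 nm CCF4 fluorescence read.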
Background: Quantitative high-throughput screening tests each substance at several concentrations.

For assay [2], the target named is Glucocorticoid receptor (Homo sapiens) (UniProt P04150). The assay is described as follows: qHTS assay for small molecule agonists of glucocorticoid receptor signaling (AID 588532; active means well fitted curve in the direction sought with a large enough effect in the signal ratio, with a control signal flat; the % refers to the signal ratio;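 further: 100% = dexamethasone at 0.1 µM and 0% = DMSO only wells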). As to conditions: HeLa MMTV-bla, beta-lactamase ratio, agonist, 18 h; activation: stronger effect = higher value, percent of dexamethasone control, DMSO zero. An outline of the steps:
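Cells were plated and rested 3-5 h at 37 C, compounds were added in titration and incubated 18 h, then CCF4 substrate was loaded for 2 h at RT before reading blue/green fluorescence. EC50 came from Hill-equation fitting.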

Assay [3] concerns the target Peroxisome proliferator-activated receptor gamma (Homo sapiens) (UniProt P37231). Description: qHTS assay for small molecule agonists of peroxisome proliferator-activated receptor gamma signaling (AID 588536; active means well fitted curve in the direction sought with a large enough effect in the signal ratio, with a control signal flat, not every such curve was filed as active; the % refers to the signal ratio;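 further: 0% = DMSO basal wells and 100% = rosiglitazone at 2 µM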). An outline of the steps: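 GeneBLAzer PPAR-gamma-UAS-bla HEK293 cells in 1% charcoal/dextran-treated FBS medium were treated 16 h at 37 C with compounds. Beta-lactamase activity was read by CCF4 ratio (460/530 nm). Response was normalized to 2 uM rosiglitazone (100%) and DMSO, then Hill-fitted for EC50 and efficacy.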

Assay [4] addresses Vitamin D3 receptor (Homo sapiens) (UniProt P11473). The assay is described as follows: qHTS assay for small molecule agonists of vitamin D receptor signaling (AID 588543).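 Further: 0% = DMSO basal and 100% = reference agonist control.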 An outline of the steps:
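Agonist-mode beta-lactamase reporter: HEK293T VDR-UAS-bla cells in charcoal-stripped 2% FBS, compound series 16 h 37 C, CCF4 2 h RT. EC50 from Hill fit, scaled against DMSO and 50 nM calcitriol control.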

Assay [5] is described as follows: qHTS assay for small molecule agonists of retinoid X receptor alpha signaling (AID 588544). The conditions noted are these: HEK293T RXRa-UAS-bla, beta-lactamase reporter, 18 h; 530 nm emission.
Assay [6] has as its target Androgen receptor (Homo sapiens) (UniProt P10275). Description: qHTS assay for small molecule antagonists of androgen receptor signaling (AID 588516; active means well fitted curve in the direction sought with a large enough effect in the signal ratio, with a control signal flat, not every such curve was filed as active; the % refers to the signal ratio; further: on the % scale 0 is the no-effect control and ±100 the full control effect). In short, it runs like this:
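Antagonist mode: inhibition of R1881-stimulated (10 nM final) bla reporter in GeneBLAzer AR HEK 293 cells, 16 h at 37C, compounds titrated. IC50 and efficacy from Hill-equation fits of 405/460–530 nm FRET ratios.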

A short description of assay [7]: qHTS assay for small molecule agonists of the antioxidant response element (ARE) signaling pathway (AID 651741; active means well fitted activation curve with a large enough effect in the signal ratio; the % refers to the signal ratio; further: potency means the concentration at half of the fitted maximal effect; on activation: % of control where 0% means no effect). An outline of the steps:
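HepG2 ARE-bla cells plated at 2,000 cells/well and incubated 5 h at 37 C/5% CO2 received 23 nL compound in DMSO. After 16 h at 37 C, LiveBLAzer B/G FRET substrate was applied for 2 h at room temperature and fluorescence read.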

The nature of assay [8]: qHTS assay for small molecule activators of the human pregnane X receptor (PXR) signaling pathway (AID 720659; call rule not given here; further: 0% is about no effect).
Assay [9] deals with Bile acid receptor (Homo sapiens) (UniProt Q96RI1). Description: qHTS assay for small molecule antagonists of farnesoid X receptor signaling (AID 588526). Further: on the % scale 0 is the no-effect control and ±100 the full control effect. An outline of the steps: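 Antagonist mode: titrated compounds tested against chenodeoxycholic acid stimulation (normalized to 50 uM CDCA and DMSO) in GeneBLAzer HEK293T cells for 16 h. Beta-lactamase read by CCF4 fluorescence; IC50 from Hill fits.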

Assay [10] shares this target. The assay is described as follows: qHTS assay for small molecule agonists of farnesoid X receptor signaling (AID 588527).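 Further: series mostly up to about 77 µM; 0% = vehicle basal and 100% = reference agonist.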 The conditions noted are these: HEK293T FXR-UAS-bla, beta-lactamase ratio, 16 h; activation: stronger effect = higher value. In short, it runs like this: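 FXR-UAS-bla HEK293T cells (10% dialyzed FBS) preincubated 5-7 h at 37 C, then compounds at up to 92 uM for 16 h at 37 C. CCF4 beta-lactamase read-out after 2 h RT. Normalized to chenodeoxycholic acid (100 uM) and DMSO; Hill fit gave EC50 and efficacy.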

Assay [11] concerns the target Peroxisome proliferator-activated receptor gamma (Homo sapiens) (UniProt P37231). The assay is described as follows: qHTS assay for small molecule antagonists of peroxisome proliferator-activated receptor gamma signaling (AID 588537; active means well fitted inhibition curve with a large enough effect in the signal ratio, with a control signal flat, not every such curve was filed as active; the % refers to the signal ratio;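 further: reporter cells co-stimulated with 50 nM rosiglitazone agonist during compound treatment; % of control where 0% means no effect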). In short, it runs like this: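 Step one: plate 3000 HEK293 UAS-bla cells per well in medium with 1% stripped serum and hold 6-6.5 h at 37 C. Step two: add compound and 50 nM agonist for 16 h. Step three: CCF4 loading, fluorescence read.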

Structures are written as SMILES. Results filed as inconclusive are left out. Active and inactive are the calls of the source. Unless noted, the call rests on the fitted dose curve.

Vitamin D3 receptor (Homo sapiens), sequence (P11473 whole entry, looked up): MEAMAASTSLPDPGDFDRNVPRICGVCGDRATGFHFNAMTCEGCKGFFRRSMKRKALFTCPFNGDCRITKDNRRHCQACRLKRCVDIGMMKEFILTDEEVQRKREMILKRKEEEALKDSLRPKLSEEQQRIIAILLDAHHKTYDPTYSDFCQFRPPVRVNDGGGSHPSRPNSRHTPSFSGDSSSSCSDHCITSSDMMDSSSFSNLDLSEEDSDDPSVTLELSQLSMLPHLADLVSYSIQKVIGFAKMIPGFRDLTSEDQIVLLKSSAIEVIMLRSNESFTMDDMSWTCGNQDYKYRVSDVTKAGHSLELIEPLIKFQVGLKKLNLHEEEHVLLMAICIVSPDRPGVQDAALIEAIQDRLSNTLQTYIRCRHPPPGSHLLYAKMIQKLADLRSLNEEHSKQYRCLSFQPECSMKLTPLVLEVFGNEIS
Glucocorticoid receptor (Homo sapiens), sequence (P04150 whole entry, looked up): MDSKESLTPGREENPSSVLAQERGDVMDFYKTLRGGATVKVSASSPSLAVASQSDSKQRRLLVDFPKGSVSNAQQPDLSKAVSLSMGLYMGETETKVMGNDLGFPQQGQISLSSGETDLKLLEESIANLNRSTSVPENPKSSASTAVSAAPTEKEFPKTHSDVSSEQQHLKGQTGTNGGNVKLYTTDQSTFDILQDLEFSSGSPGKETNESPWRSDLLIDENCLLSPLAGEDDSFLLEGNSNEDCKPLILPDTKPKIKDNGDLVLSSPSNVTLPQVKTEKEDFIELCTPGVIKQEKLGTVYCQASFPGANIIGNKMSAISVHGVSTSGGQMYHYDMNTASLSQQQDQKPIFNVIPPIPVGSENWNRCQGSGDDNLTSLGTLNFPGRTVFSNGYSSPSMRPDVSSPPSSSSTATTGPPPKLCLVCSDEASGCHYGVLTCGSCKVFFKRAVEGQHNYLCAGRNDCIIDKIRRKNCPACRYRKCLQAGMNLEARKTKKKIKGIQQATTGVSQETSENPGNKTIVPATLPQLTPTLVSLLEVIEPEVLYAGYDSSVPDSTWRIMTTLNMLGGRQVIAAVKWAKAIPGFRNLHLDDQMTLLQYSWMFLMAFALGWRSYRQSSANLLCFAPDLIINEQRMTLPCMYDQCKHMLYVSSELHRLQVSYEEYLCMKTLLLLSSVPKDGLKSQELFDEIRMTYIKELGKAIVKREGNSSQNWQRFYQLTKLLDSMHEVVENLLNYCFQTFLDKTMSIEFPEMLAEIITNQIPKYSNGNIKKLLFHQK
Bile acid receptor (Homo sapiens), sequence (Q96RI1 whole entry, looked up): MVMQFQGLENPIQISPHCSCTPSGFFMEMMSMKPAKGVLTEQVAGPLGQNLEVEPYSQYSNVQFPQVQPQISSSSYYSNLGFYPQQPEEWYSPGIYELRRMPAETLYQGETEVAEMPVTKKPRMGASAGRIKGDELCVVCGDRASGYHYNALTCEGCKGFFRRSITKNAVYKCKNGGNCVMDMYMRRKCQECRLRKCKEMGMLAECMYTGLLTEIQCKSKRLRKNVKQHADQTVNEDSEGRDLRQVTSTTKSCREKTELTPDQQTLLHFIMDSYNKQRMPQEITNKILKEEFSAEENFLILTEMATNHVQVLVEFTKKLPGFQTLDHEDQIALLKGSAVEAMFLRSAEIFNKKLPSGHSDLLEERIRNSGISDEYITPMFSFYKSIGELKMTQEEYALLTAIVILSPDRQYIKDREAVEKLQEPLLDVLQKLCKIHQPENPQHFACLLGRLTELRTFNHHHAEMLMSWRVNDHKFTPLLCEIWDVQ
Androgen receptor (Homo sapiens), sequence (P10275 whole entry, looked up): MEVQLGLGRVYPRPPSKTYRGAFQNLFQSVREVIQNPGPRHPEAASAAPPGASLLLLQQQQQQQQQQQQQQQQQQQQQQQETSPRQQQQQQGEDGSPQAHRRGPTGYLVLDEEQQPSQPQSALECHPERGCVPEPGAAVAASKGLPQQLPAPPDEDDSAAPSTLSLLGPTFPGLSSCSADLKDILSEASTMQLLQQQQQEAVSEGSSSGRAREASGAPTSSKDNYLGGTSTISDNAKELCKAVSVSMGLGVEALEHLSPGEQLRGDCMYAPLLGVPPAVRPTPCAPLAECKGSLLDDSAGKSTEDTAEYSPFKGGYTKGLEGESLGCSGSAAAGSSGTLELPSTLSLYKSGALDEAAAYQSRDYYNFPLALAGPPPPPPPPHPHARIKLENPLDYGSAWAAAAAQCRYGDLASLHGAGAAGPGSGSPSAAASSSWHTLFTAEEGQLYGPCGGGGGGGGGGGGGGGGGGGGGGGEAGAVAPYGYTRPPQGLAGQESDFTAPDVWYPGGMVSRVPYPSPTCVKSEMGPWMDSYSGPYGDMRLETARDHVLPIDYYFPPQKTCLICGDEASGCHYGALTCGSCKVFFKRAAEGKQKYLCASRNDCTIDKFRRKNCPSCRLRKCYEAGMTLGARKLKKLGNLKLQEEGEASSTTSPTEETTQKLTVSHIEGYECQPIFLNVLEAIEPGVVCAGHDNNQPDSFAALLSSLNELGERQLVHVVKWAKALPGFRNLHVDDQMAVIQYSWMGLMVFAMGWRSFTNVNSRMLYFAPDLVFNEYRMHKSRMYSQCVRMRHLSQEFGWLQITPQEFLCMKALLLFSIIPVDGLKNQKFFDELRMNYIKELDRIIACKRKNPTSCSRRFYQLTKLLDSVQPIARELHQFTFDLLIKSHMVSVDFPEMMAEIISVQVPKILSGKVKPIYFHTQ
Peroxisome proliferator-activated receptor gamma (Homo sapiens), sequence (P37231 whole entry, looked up): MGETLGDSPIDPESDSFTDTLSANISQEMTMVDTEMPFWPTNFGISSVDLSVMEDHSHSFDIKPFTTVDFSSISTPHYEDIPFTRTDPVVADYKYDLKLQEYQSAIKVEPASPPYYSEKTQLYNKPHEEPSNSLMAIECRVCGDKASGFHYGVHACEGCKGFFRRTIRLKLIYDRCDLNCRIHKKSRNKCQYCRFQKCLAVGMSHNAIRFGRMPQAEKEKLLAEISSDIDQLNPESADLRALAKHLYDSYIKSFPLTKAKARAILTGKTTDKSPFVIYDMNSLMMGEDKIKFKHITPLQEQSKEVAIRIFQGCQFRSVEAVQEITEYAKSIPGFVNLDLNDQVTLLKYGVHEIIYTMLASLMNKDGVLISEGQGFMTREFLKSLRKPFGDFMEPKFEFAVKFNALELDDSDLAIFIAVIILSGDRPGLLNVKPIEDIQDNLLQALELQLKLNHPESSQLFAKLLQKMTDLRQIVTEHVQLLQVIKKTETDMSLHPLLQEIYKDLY

Regarding `O=C1c2ccccc2C(=O)C1C(=O)C(c1ccccc1)c1ccc(Cl)cc1` (stereo not drawn), the activation is -4.67% (inactive) in assay [1] and -5.26% (inactive) in assay [2]. The Potency entry in [3] was “inactive”. In addition, in assay [4], the compound was called inactive. In addition, the max response in [5] is -4.27%.
Turning to `CCC(C)(C)c1cc(-n2nc3ccccc3n2)c(O)c(C(C)(C)CC)c1`, the activation is 3.42% (inactive) in assay [1] and 2.15% (inactive) in assay [2]. Besides, the Potency entry in assay [6] is “inactive”. Besides, the compound was classed as inactive in [4] and in assay [8]. The max response in assay [5] is -3.41%. In addition, in assay [7], the Potency is 30.6 µM (active).
As for `CCCCOC(=O)c1ccccc1C(=O)O`, the results for the activation in assay [1] and in [10] were 5.7% (inactive) and -1.61% (inactive), respectively. The Potency result in [9], in assay [3] and in assay [11] was “inactive” each time. The max response in assay [5] was -15.3%. Moreover, the result in [8] was inactive.
On to `CCOP(=S)(OCC)SCSP(=S)(OCC)OCC`, for which the activation in assay [2] is -1.05% (inactive). The Potency entry in assay [3] and in assay [11] was “inactive” throughout. Moreover, the call in assay [4] was inactive.
`CCC[CH2][Sn](=[O])[CH2]CCC`: the values for the activation in assay [1], in [10] and in assay [2] were 0.348% (inactive), -6.54% (inactive) and -3.35% (inactive), respectively. Besides, the Potency result in assay [6], in assay [3], in assay [11] and in [7] was “inactive” throughout. Besides, the outcome in assay [4] and in assay [8] was inactive. Further, the max response in assay [5] was -5.73%.
As to `O=C(NC(=O)c1c(F)cccc1F)Nc1cc(Cl)c(OC(F)(F)C(F)C(F)(F)F)c(Cl)c1F` (stereo not drawn), the values for the activation in assay [1] and in assay [10] were -3.76% (inactive) and 3.38% (inactive), respectively. The Potency entry in [6], in [9], in assay [3] and in assay [11] was “inactive” throughout. In addition, the call in [4] was inactive. Also, the Potency in assay [7] was 30.6 µM (active).
As to `Cn1c(-c2ccccc2)cc(-c2ccccc2)[n+]1C`, the activation in [2] is -9.09% (inactive). Also, the Potency entry in [11] is “inactive”. For the same compound, the compound was called inactive in assay [4]. In addition, the max response in [5] was found to be 12.1%.
As for `Cc1ccccc1CO[C@@H]1C[C@@]2(C(C)C)CC[C@]1(C)O2`, the activation in assay [1] is -0.477% (inactive). The Potency result in assay [6], in assay [3], in assay [11] and in [7] was “inactive” throughout. In assay [4], the compound was called inactive. Besides, the max response in assay [5] was found to be 4.66%.
Turning to `Cc1cc(Cl)ccc1O[C@H](C)C(=O)O`, the Potency result in [11] was “inactive”. Also, the max response in [5] is -13.3%. Moreover, in [8], the compound was called inactive.
In the case of `CCC(C)Nc1c([N+](=O)[O-])cc(C(C)(C)C)cc1[N+](=O)[O-]` (stereo not drawn), the activation in [2] is -11.2% (inactive). Also, the Potency result in assay [11] was “inactive”. Moreover, in [4], the call was inactive. Also, the max response in assay [5] was -9.41%.
In the case of `C=C(C)C(=O)OCC(CC)CCCC` (stereo not drawn), the activation in assay [2] was -12.2% (inactive). In addition, the max response in assay [5] was -20.3%. The Potency result in assay [7] was “inactive”. Further, the call in assay [8] was inactive.
Regarding `CCOP(=O)(OCC)OP(=O)(OCC)OCC`, the activation in assay [1] is 5.85% (inactive); in assay [10] it was 2.91% (inactive). Moreover, the Potency entry in assay [6], in [9], in assay [11] and in [7] was “inactive” each time. The compound was classed as inactive in assay [4]. The max response in assay [5] is -12.7%.
As to `CNC(=O)N(C)c1nc2ccccc2s1`, the activation in assay [1] is -11.3% (inactive); in [10] it was 4.82% (inactive). Besides, the Potency result in [9] and in [11] was “inactive” throughout. The result in assay [4] was inactive. Further, the max response in assay [5] is -6.4%. The Potency in assay [7] was 27.3 µM (active).
